The list is not random: actives were taken first. Their share in the collection is about 9.2%.
Lamin A splicing: LMNA splicing modulation | 200,000 tested, 0.01% active | HeLa LMNA splicing GFP/RFP minigene ratio, 48 h | Potency, µM (series often up to 46.1 µM), most hits filed as inhibitors; active means well fitted inhibition curve with a large enough effect in the signal ratio, with a control signal flat, not every such curve was filed as active; inconclusive means small, poorly fitted or top-dose-only effect, or effect the other way, or a change in a side signal; the % refers to the signal ratio
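S3 HeLa stable clones carrying a lamin A-EGFP splicing minigene plus DsRed2 were seeded at 600 cells/well in Opti-MEM with 2% FBS, pin-dosed and incubated 48 h at 37°C. Acumen cytometry (488 nm) gave the GFP/RFP total-intensity ratio.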
ALDH1A1 block: inhibitors of human aldehyde dehydrogenase 1A1 | P00352 | Purified ALDH1A1, NADH fluorescence, propionaldehyde substrate | Potency, µM (titrated, usually from 75.3 µM), most hits filed as inhibitors | 220,000 tested, 7.3% active | AID 1030
Target sequence (P00352 whole entry, looked up): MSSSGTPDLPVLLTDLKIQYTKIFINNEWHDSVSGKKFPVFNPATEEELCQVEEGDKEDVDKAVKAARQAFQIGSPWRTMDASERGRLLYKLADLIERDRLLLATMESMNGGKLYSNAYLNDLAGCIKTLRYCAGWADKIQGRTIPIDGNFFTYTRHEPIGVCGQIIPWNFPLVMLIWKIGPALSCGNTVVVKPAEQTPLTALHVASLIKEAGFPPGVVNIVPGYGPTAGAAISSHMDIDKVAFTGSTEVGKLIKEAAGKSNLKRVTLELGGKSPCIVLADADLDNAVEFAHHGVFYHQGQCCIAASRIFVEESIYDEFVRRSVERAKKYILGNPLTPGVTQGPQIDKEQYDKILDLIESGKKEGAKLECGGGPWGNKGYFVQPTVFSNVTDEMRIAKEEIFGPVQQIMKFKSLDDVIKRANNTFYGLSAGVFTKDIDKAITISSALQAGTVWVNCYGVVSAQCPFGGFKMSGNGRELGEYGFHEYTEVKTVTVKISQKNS
HTT ATP protect: Huntington cell model cytoprotection by ATP luminescence. AID 1471. PC12 HTT-Q103 induced, cytoprotection, ATP luminescence, 40 h. Potency, µM (titrated, usually from 56.4 µM), most hits filed as activators. 230,000 tested, 0.14% active; active means well fitted curve in the direction sought with a large enough effect; inconclusive means small, poorly fitted or top-dose-only effect, or another doubt; inactive means no such curve, though single readings can be large; an effect the other way counts as inactive or inconclusive; further: nearly all actives have a fitted effect of over 45% in size
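Compounds were screened for protection of PC12 cells against cell death after tebufenozide induction (100 nM final) of mutant Huntingtin exon 1 (Q103) fused to GFP.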
HPGD inh: inhibitors of human 15-hydroxyprostaglandin dehydrogenase (HPGD); P15428; purified HPGD, NADH fluorescence kinetic, PGE2 substrate; Potency, µM, hits mostly inhibitors; 150,000 tested, 4.3% active
Target sequence (P15428 whole entry, looked up): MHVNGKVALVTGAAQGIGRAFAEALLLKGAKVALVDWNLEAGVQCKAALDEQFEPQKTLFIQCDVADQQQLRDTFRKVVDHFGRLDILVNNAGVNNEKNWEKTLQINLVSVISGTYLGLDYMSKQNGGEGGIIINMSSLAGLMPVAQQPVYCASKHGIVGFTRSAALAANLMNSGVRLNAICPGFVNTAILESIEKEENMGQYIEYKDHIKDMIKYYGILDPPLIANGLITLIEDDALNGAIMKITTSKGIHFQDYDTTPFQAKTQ
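20 nM HPGD preincubated 15 min at room temperature with compound in 50 mM Tris-HCl pH 8, 0.01% Tween 20. Started with 1 mM NAD+ and 30 uM prostaglandin E2; NADH fluorescence (360/450 nm) read 5 times over 30-s intervals, last minus first.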
JMJD2E inh: blocks human JMJD2E demethylase activity; B2RXH2; Potency, µM (highest dose often 57.1 µM), actives largely listed as inhibitors; JMJD2E catalytic domain, FDH-coupled NADH fluorescence (FDH is formaldehyde dehydrogenase); 230,000 tested, 1.6% active; further: nearly all actives have a fitted effect of over 50% in size
HTT aggregate: reduces HttQ103-GFP aggregates in PC12 cells; PC12 HttQ103-GFP aggregates, Acumen cytometry, 40 h; Potency, µM (top dose mostly 46.1 µM), usual class: inhibitors; 220,000 tested, 1.1% active; AID 1688; active means well fitted curve in the direction sought with a large enough effect; inconclusive means small, poorly fitted or top-dose-only effect, or another doubt; inactive means no such curve, though single readings can be large; an effect the other way counts as inactive or inconclusive; further: nearly all actives have a fitted effect of over 60% in size
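PC12/HTTQ103-GFP, ecdysone-inducible; teb 100 nM; cpd qHTS titration; GFP aggregates read on laser cytometer, Ex 488/Em 500-530 nm.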
Numbers stand for hits; – = inactive; ? = inconclusive; · = no result shown; [ ] = dose if it differs, or a comment. Unless noted, the call rests on the fitted dose curve; in most records, active means well fitted inhibition curve with a large enough effect (not every such curve was filed as active); inconclusive means small, poorly fitted or top-dose-only effect, or another doubt; inactive means no such curve, though single readings can be large or run the other way.

SMILES	Lamin A splicing	ALDH1A1 block	HTT ATP protect	HPGD inh	JMJD2E inh	HTT aggregate
COCCNC(=O)c1ccc(Cc2nc3ccccc3[nH]2)cc1	·	–	·	–	·	·
Cc1cc(O)c(/C=N/Nc2ccccc2Cl)c(=O)o1	–	10µM	–	–	?	–
CCOC(=O)C1CCCN(S(=O)(=O)c2cc3c(cc2C)NC(=O)CO3)C1 (stereo not given)	–	·	·	·	·	·
O=C(CSc1ccc([N+](=O)[O-])cc1)NCC1CCCCC1	·	28µM	–	·	–	–
O=Cc1ccc(O)c2ncccc12	·	·	–[10 µM]	·	3.16µM	–[9.22 µM]
N#Cc1cccc(NC(=O)N2CC3(CCN(C(=O)c4ccco4)CC3)C2)c1	·	9.5µM	–	–	·	·
CCCCn1nnc(NC(=O)c2ccc(-c3ccccc3[N+](=O)[O-])o2)n1	–	?	–	·	–	–
CCOc1ccc(CC(=O)C2=C(N3CCOCC3)CC(C)(C)CC2=O)cc1OCC	–	40µM	–	·	–	–
O=C(NCc1ccco1)c1ccc(Br)s1	–	?	–	15.8µM	–	–
Cc1ccc(O)c(C2=Nc3ccccc3N=C(c3cccs3)C2)c1	?	–	–[10 µM]	–	–	–
C=CCNC(=S)NNc1nc2c(c(=O)[nH]1)C1(CCCC1)Cc1ccccc1-2	–	3.5µM	–[10 µM]	?	?	–
Cc1ccc(NC(=O)c2cc(C)n(-c3cccc(C)c3)c2C)cc1	?	?	·	25.1µM	–	–
C=CCSC1=NC(N)=C(C#N)C2(CCCCC2)C1C(N)=O (stereo not given)	–	?	–	–	–	–
CC(C)(C)[C@H]1C=C(C(=O)N2CCN(Cc3ccc4c(c3)OCO4)CC2)O[C@@H](OCc2ccc(CO)cc2)C1	·	–	–[10 µM]	·	–	–[9.22 µM]
S=c1[nH]nc(-c2ccccc2)c2ccccc12	–	8.91µM	·	·	–	·
O=C1CC(N2CCN(c3ccccc3)CC2)C(=O)N1c1ccc2c(c1)OCCO2 (stereo not given)	–	–	–[0.074 µM]	–	–	–
CC(=O)Nc1ccc(NC(=O)C2CC(=O)N(Cc3ccccc3)C2)cc1 (stereo not given)	–	3.5µM	–	·	–	–
CCn1cc(S(=O)(=O)c2ccccc2)c(=O)c2cc(F)c(N3CCCC3)cc21	–	·	·	·	·	·
COC(=O)c1ccc(C2/C(=C(/O)c3ccc(OC)cc3)C(=O)C(=O)N2c2cc(C)on2)cc1 (stereo not given)	–	13µM	–	?	–	–
CC(C)c1cccc2nc3c(c(C(C)(C)C)c12)Cn1c-3cccc1=O	·	?	–	?	?	·
CCN(CC(=O)Nc1ccc2c(c1)OCCO2)CC(=O)Nc1ccc2c(c1)OCO2	·	10µM	–	·	–	–
CCCCC(=O)Nc1nnn(CCC)n1	–	–	–	–	–	–
Cc1nnsc1C(=O)N/N=C/c1ccc2ccccc2c1O	?	–	–[10 µM]	·	22µM	·
COC(=O)C/C=C\[C@@H](C)[C@@H](/C=N\O[C@@H](C)c1cc(-c2c(C)cc(C)cc2C)no1)NS(=O)(=O)c1ccc(C)cc1	·	?	–[10 µM]	·	·	·
O=Cc1cn(-c2ccccc2)nc1-c1ccc2c(c1)OCCO2	?	18µM	–[10 µM]	–	–	–
SMILES	Lamin A splicing	ALDH1A1 block	HTT ATP protect	HPGD inh	JMJD2E inh	HTT aggregate
CCCN(C(=O)CSc1nnc(-c2ccoc2C)n1N)C1CCS(=O)(=O)C1 (stereo not given)	–	20µM	–[10 µM]	–	–	–
Cc1ccccc1OCC(=O)N=Nc1c(O)n(C)c2ccccc12	·	·	?	·	–	?
CCN(CC)CCNC(=O)c1ccc2c(c1)ncn2C1CCCCC1	–[0.0737 µM]	–	–	–	–	–
CC(=O)C1=C(C)N(c2ccccc2)C(=O)C1(NS(=O)(=O)c1ccc(N)cc1)C(F)(F)F (stereo not given)	–	–	·	·	–	?
CC(=O)OC[C@@H]1O[C@@H](O/N=C2/C[C@@H](O)[C@@H](O)[C@@H]3[C@@H]4C(=O)N([C@@H](C)c5ccccc5)C(=O)[C@H]4CC[C@@H]23)[C@H](OC(C)=O)[C@H](OC(C)=O)[C@@H]1OC(C)=O	·	–[13.5 µM]	–[10 µM]	·	·	·
CCOc1ccc(C(C)=O)cc1CSc1nnc(-c2cccs2)n1CC1CCCO1 (stereo not given)	–	8.91µM	–	–	–	–
Cc1cc2c3c(c1)C(C)CC(C)(C)N3C(=O)C2=O (stereo not given)	–	0.16µM	·	·	–	·
NC(=S)N/N=C\c1c(OCc2ccccc2Cl)ccc2ccccc12	·	–	–	·	?	–
O=C(NC(=S)N1CCN(c2ccc(Cl)cc2[N+](=O)[O-])CC1)c1ccco1	?	–	–[10 µM]	?	–	–
O=C1C(=C(O)c2ccccc2)C(=O)c2ccccc21	?	3.98µM	–	–	–	?
Cc1ccc(/C=N/n2c(-c3cccnc3)n[nH]c2=S)o1	·	·	–[10 µM]	·	?	–[9.22 µM]
O=C(Nc1ccc2nc(SCCOc3ccccc3)sc2c1)c1ccc2c(c1)OCO2	–	·	·	·	·	·
COc1ccc(CCN2C(=O)c3cccc4c(C(=O)N5CCCCC5)ccc(c34)C2=O)cc1OC	?	10µM	–[10 µM]	12.6µM	–	?
Nc1nonc1-n1nnc(C(=O)N/N=C/c2ccc(Br)cc2)c1CSC1=NCCS1	–	?	–[10 µM]	·	–	–
COCc1cc(C)nc(SCC(=O)N2CCC(C)CC2)c1C#N	–	7.9µM	–	–	–	–
COc1ccc(N/C(N)=N/c2nc(CSc3ccc(Cl)cc3)cc(=O)[nH]2)cc1	–	–	–	–	–	–
CN(C)c1ccc(CNc2ncc(Br)cc2Br)cc1	–	3.2µM	–	–	–	–
O=C(NCc1ccc2c(c1)OCO2)c1ccc(COc2cccc(Cl)c2)o1	?	?	–[10 µM]	–	–	28.2µM
O=C(CSCc1ccc(Br)cc1)NCc1ccccn1	–	–	–	·	–	–[9.22 µM]
CC1(C)CC(=O)C2=C(C1)OC(N)=C(C#N)C2Cc1ccccc1 (stereo not given)	–	–	–[10 µM]	–	–	–
COc1ccc(C2C(C#N)=C(N)SC(N)=C2C#N)cc1OC	–	28µM	–	16µM	–	–
O=C(CSc1nc2cc(Cl)ccc2o1)c1cccs1	–	–	–[10 µM]	14µM	–	–
N#C/C(=C/c1ccc(C(=O)O)cc1)C(=O)Nc1ccccc1	·	–	–	·	–	–
CN1CCN(C(=S)c2cn(Cc3ccccc3F)c3ccccc23)CC1	–	–	?	·	–	–
Cc1occc1-c1nnc(SCC(=O)Nc2ccccc2-c2ccccc2)n1C	?	22µM	–[10 µM]	–	–	–
SMILES	Lamin A splicing	ALDH1A1 block	HTT ATP protect	HPGD inh	JMJD2E inh	HTT aggregate
Cc1cc(C)nc(N/C(=N/S(=O)(=O)Cc2ccccc2)Nc2ccccc2)n1	–	13µM	·	–	–	–
Cc1ccccc1N1C(=O)C2ON(c3ccccc3)C(c3cccnc3)C2C1=O (stereo not given)	–	–	–	–	–	–
COC(=O)c1c(NC(=O)Cc2cccs2)sc2c1CCC(C)C2 (stereo not given)	–	14µM	–[10 µM]	13µM	?	–
COc1c(C)c2c(c(O)c1CC=C(C)CCC(=O)OCCN1CCOCC1)C(=O)OC2	?	?	–	?	·	–
Nn1c(SCc2c(F)cccc2F)nnc1-c1ccccn1	·	·	–[10 µM]	·	–	–[9.22 µM]
O=C(NCC1CCCO1)c1nn2cccnc2c1Cl (stereo not given)	–	–	–[0.074 µM]	25µM	–	–
CC(C(=O)N1CCCc2c1c(=O)oc1ccc(O)cc21)N1CCc2ccccc2C1 (stereo not given)	–	?	–	·	–	–
Cc1ccc(S(=O)(=O)N(CC(=O)O)c2cccc(Cl)c2)cc1	·	–	·	–	·	·
COc1ccc(C(=O)N(c2ccc(OC)cc2)S(=O)(=O)c2cccs2)cc1	–	5µM	–[10 µM]	–	–	–

High-throughput results (PubChem BioAssay)
